Inconclusive results are not listed. The source made the active and inactive calls. Calls come from the whole dose curve; as a rule, active = well fitted cell-killing curve with a large enough effect; inconclusive = small, poorly fitted or top-dose-only effect, or effect the other way; inactive = no such curve, though single readings can be large or run the other way.
system: JEG-3; assay: Confirmatory qHTS for gynecologic anti-cancer compounds from libraries of approved drugs and bioactive compounds; details: gynecologic cancer cell panel viability, ATPlite luminescence, 48 h; series mostly up to 57.6 µM; activity change, negative = viability loss: at the top concentration; note: nearly all actives have a fitted effect of over 55% in size
In short: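 IC50 values derive from an ATPlite ATP-content luminescence assay following 48 h treatment at 37 C. Each compound ran as an 11-concentration, threefold series (57.5 uM to 0.977 nM); HEK 293T served as control line for selectivity index.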
% is set by controls: 0 for no effect and ±100 for the full control effect; potency is the fitted concentration of half-maximal effect.

Q: How did the “activity change, negative = viability loss” value turn out when `CCN1CCN(C(=O)Cc2ccc(Nc3ncc(F)c(Nc4ccc(C(=O)Nc5ccccc5Cl)cc4)n3)cc2)CC1` was run?
A: -5.82% (inactive)

Q: For `CCC(=O)O[C@H]1CC[C@H]2[C@@H]3CCC4=CC(=O)CC[C@]4(C)[C@H]3CC[C@]12C`, which “activity change, negative = viability loss” value is on record?
A: -32.1% (inactive)

Q: How did the Potency turn out when `CCOc1ccccc1-n1c(C(C)N2CCN(C(=O)COc3ccc(Cl)cc3)CC2)nc2ccccc2c1=O` (centres undefined) was run?
A: 10.9 µM (active)

Q: For `C=C(C)[C@H]1Cc2c(ccc3c2O[C@@H]2COc4cc(OC)c(OC)cc4[C@@H]2C3=O)O1`, which Potency is on record?
A: 0.0273 µM (active)

Q: How did the “activity change, negative = viability loss” value turn out when `C[C@]12CC[C@H]3[C@@H](CCC4=CC(=O)CC[C@@H]43)[C@@H]1CC[C@@H]2OC(=O)CCc1ccccc1` was run?
A: 10% (inactive)

Q: Which Potency does the source give for `Cc1sc2c(c1C)C(c1ccc(Cl)cc1)=NC(CC(=O)OC(C)(C)C)c1nnc(C)n1-2` (centres undefined) here?
A: 1.93 µM (active)

Q: For `C/C=C(/C)C(=O)O[C@H]1C(C)=C2[C@H]([C@@H]1OC(=O)CCCCCCC)[C@@](C)(OC(C)=O)C[C@H](OC(=O)CCC)[C@@]1(O)[C@H]2OC(=O)[C@@]1(C)O`, which Potency is on record?
A: 0.0544 µM (active)

Q: `C[C@H]1CCC/C=C/C2C[C@H](O)C[C@H]2[C@H](O)/C=C/C(=O)O1` (some centres undefined) was tested. Which Potency did it give?
A: 0.344 µM (active)

Q: Which “activity change, negative = viability loss” value does the source give for `O=C(O)Cc1ccccc1` here?
A: 3.89% (inactive)

Source: PubChem BioAssay AID1345085 (National Center for Advancing Translational Sciences (NCATS), 2018)
